This note sets out measurements from the supplement of paper PMC11219838.

Molecules are shown by their SMILES. Values without a mark were called inactive.

One assay deals with Meloidogyne hapla J2. Description: proportion of mobile M. hapla J2 relative to DMSO control (fraction of DMSO control); higher = more viable, less nematicidal, active = 0.7 or less. The settings on record: 60 µM; 5 days; temperature: 20 °C. Put shortly:
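Two biological replicates were run and averaged, each on 96-well plates in which about 25 M. hapla J2 sat in distilled water per well. Compound was pinned in to give 60 µM final and 0.6% v/v DMSO, and the sealed plates were shaken at 200 rpm and 20 °C for 5 days before 2 µL 1 M NaOH was added. Mobility was scored microscopically and divided by the mean from the plate's DMSO-only wells, of which there were eight.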
For the compound `O=C(CSc1nnc(-c2cccc(Cl)c2)o1)Nc1ccccc1`, the “proportion of mobile M. hapla J2” value was 0.813.

In the case of `CC(C)Oc1ccc(-c2nc(-c3ccccn3)no2)cc1`, the “proportion of mobile M. hapla J2” value is 0.943. Still for that read-out and setting: the value for `Clc1ccc(SCc2nc(-c3ccccn3)no2)cc1` was 0.0259 (active); that for `O=C(CSc1nnc(-c2ccccc2)o1)Nc1cc(C(F)(F)F)ccc1Cl` was 1.04. Still for that read-out and setting: the result for `O=C(NCc1cccnc1)c1ccccc1-c1nc(-c2ccccc2Cl)no1` reads 0.771; that for `Cc1ccc(-c2nnc(SCc3ccccc3)o2)cc1`, 0.256 (active). Still for that read-out and setting: the value for `O=C(CSc1nnc(-c2ccc(Br)cc2)o1)NC1CCCC1` was 0.944. With `Cc1cc(Cl)ccc1NC(=O)CSc1nnc(-c2ccncc2)o1`, the “proportion of mobile M. hapla J2” value was 0.974.

Regarding `Cc1ccc(CSc2nnc(-c3ccncc3)o2)cc1`, the “proportion of mobile M. hapla J2” value was 0.951.

Turning to `CC(C)(C)NC(=O)CSc1nnc(-c2ccc(C(C)(C)C)cc2)o1`, the “proportion of mobile M. hapla J2” value was 1.02.

Regarding `Brc1cccc(-c2nc(-c3ccccc3)no2)c1`, the “proportion of mobile M. hapla J2” value is 1.02. For the compound `O=C(CSc1nnc(-c2cccc(Br)c2)o1)c1ccc2c(c1)CCCC2`, the “proportion of mobile M. hapla J2” value was 0.967. As for `COc1cccc(-c2nc(-c3ccc(C)cc3)no2)c1`, the “proportion of mobile M. hapla J2” value is 0.953. On the same count and under the same terms, the value for `CCOc1nc(-c2ccccc2)ccc1-c1noc(-c2ccccc2F)n1` was 0.926; that for `Cc1cccc(OCc2nc(-c3ccccc3)no2)c1` was 1.04.

Regarding `Cc1ccc(-c2nc(-c3cccc(C)c3)no2)cc1`, the “proportion of mobile M. hapla J2” value is 0.87. On the same count and under the same terms, the result for `Cc1ccc(-c2nnc(SCC(=O)Nc3cc(C)ccc3C)o2)cc1` reads 0.982. On the same count and under the same terms, the result for `CCOc1ccccc1-c1nnc(SCC(=O)c2ccccc2)o1` reads 1.01. On the same count and under the same terms, the result for `Fc1ccc(-c2noc(COc3ccccc3)n2)cc1` reads 1.07. `COc1ccc(-c2noc(-c3ccc(Cl)cc3Cl)n2)cc1`: the “proportion of mobile M. hapla J2” value was 1.04. Same read-out and setting: the value for `COc1cccc(-c2noc(CSc3ccc(Cl)cc3)n2)c1` was 1.03.

A further assay concerns Caenorhabditis elegans dauer (daf-2(e1370)). Description: proportion of mobile C. elegans dauer larvae relative to DMSO control (fraction of DMSO control); higher = more viable, less nematicidal, active = 0.63 or less; extreme values may be limits of the assay. The settings on record: 60 µM; 5 days; temperature: 20 °C. Put shortly:
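The proportion of mobile worms, relative to DMSO wells, was scored by dissection microscope and averaged over two biological replicates. Worms were C. elegans dauers, about 20 per well in liquid NGM in 96-well plates, generated from synchronized larvae on MYOB plates with E. coli OP50 at 25 °C for 48 h. They were treated with compound pinned to 60 µM final (0.6% v/v DMSO) and kept in sealed plates shaken at 200 rpm for 5 days at 20 °C.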
For the compound `C=CCOc1cccc(-c2nc(-c3cccnc3)no2)c1`, the “proportion of mobile C. elegans dauer larvae” value is 1. On to `Cc1ccccc1OCc1nc(-c2ccc(F)cc2)no1`, for which the “proportion of mobile C. elegans dauer larvae” value is 1.

As for `CC(C)c1ccc(NC(=O)CSc2nnc(-c3ccc(Br)cc3)o2)cc1`, the “proportion of mobile C. elegans dauer larvae” value was 1. Turning to `CC1CCN(C(=O)CSc2nnc(-c3cc4ccccc4o3)o2)CC1`, the “proportion of mobile C. elegans dauer larvae” value is 1. Take `Cc1cccc(C)c1NC(=O)CSc1nnc(-c2ccncc2)o1`: the “proportion of mobile C. elegans dauer larvae” value was 1.

`CC(C)C(=O)Nc1ccccc1-c1nc(-c2ccccc2)no1`: the “proportion of mobile C. elegans dauer larvae” value was 1.

On to `Clc1ccccc1-c1noc(-c2ccncc2)n1`, for which the “proportion of mobile C. elegans dauer larvae” value was 1. Take `Cc1ccc(-c2nc(-c3ccc4c(c3)OCO4)no2)cc1`: the “proportion of mobile C. elegans dauer larvae” value is 1.

`Cc1ccc(-c2nc(-c3cccc(C(F)(F)F)c3)no2)cc1`: the “proportion of mobile C. elegans dauer larvae” value is 1.

Take `Cc1ccc(-c2noc(COc3ccc(Cl)c(C)c3)n2)cc1`: the “proportion of mobile C. elegans dauer larvae” value is 1. As for `COc1nc(-c2ccc(C)cc2)ccc1-c1noc(-c2cccc(C)c2)n1`, the “proportion of mobile C. elegans dauer larvae” value was 1. The same measure, in the same setting: the value for `Cc1ccccc1OCc1nc(-c2ccc(NC(=O)c3ccc(Br)o3)cc2)no1` was 1; that for `Cc1ccc(Cl)cc1NC(=O)CSc1nnc(-c2ccncc2)o1` was 1. Turning to `Cc1ccccc1CSc1nnc(-c2ccco2)n1C`, the “proportion of mobile C. elegans dauer larvae” value is 1. Take `Cc1ccccc1-c1nnc(SCC(=O)Nc2cc(C(F)(F)F)ccc2N2CCOCC2)o1`: the “proportion of mobile C. elegans dauer larvae” value is 1. With `Clc1ccc(-c2noc(-c3ccccc3Cl)n2)cc1`, the “proportion of mobile C. elegans dauer larvae” value is 1.

On to `CC(C)(C)c1ccc(OCc2nc(-c3ccccc3)no2)cc1`, for which the “proportion of mobile C. elegans dauer larvae” value was 1. On the same count and under the same terms, the value for `COc1ccccc1-c1noc(-c2ccc(C(C)(C)C)cc2)n1` was 1; that for `O=C(CSc1nnc(-c2cccc(Cl)c2)o1)Nc1ccccc1` was 1; that for `CC(C)Oc1ccc(-c2nc(-c3ccccn3)no2)cc1` was 0.0263 (active). In the case of `Clc1ccc(SCc2nc(-c3ccccn3)no2)cc1`, the “proportion of mobile C. elegans dauer larvae” value is 0.5 (active). Take `O=C(CSc1nnc(-c2ccccc2)o1)Nc1cc(C(F)(F)F)ccc1Cl`: the “proportion of mobile C. elegans dauer larvae” value is 1. Same read-out and setting: the value for `O=C(NCc1cccnc1)c1ccccc1-c1nc(-c2ccccc2Cl)no1` was 1. Still for that read-out and setting: the value for `Cc1ccc(-c2nnc(SCc3ccccc3)o2)cc1` was 0.371 (active); that for `O=C(CSc1nnc(-c2ccc(Br)cc2)o1)NC1CCCC1` was 1.

`Cc1cc(Cl)ccc1NC(=O)CSc1nnc(-c2ccncc2)o1`: the “proportion of mobile C. elegans dauer larvae” value is 1.

With `Cc1ccc(CSc2nnc(-c3ccncc3)o2)cc1`, the “proportion of mobile C. elegans dauer larvae” value was 1. On the same count and under the same terms, the value for `CC(C)(C)NC(=O)CSc1nnc(-c2ccc(C(C)(C)C)cc2)o1` was 1; that for `Brc1cccc(-c2nc(-c3ccccc3)no2)c1` was 1. As for `O=C(CSc1nnc(-c2cccc(Br)c2)o1)c1ccc2c(c1)CCCC2`, the “proportion of mobile C. elegans dauer larvae” value was 1. The same measure, in the same setting: the value for `COc1cccc(-c2nc(-c3ccc(C)cc3)no2)c1` was 0 (active); that for `CCOc1nc(-c2ccccc2)ccc1-c1noc(-c2ccccc2F)n1` was 1.

In the case of `Cc1cccc(OCc2nc(-c3ccccc3)no2)c1`, the “proportion of mobile C. elegans dauer larvae” value is 1.

Regarding `Cc1ccc(-c2nc(-c3cccc(C)c3)no2)cc1`, the “proportion of mobile C. elegans dauer larvae” value is 1. As for `Cc1ccc(-c2nnc(SCC(=O)Nc3cc(C)ccc3C)o2)cc1`, the “proportion of mobile C. elegans dauer larvae” value is 1. The same measure, in the same setting: the value for `CCOc1ccccc1-c1nnc(SCC(=O)c2ccccc2)o1` was 1. In the case of `Fc1ccc(-c2noc(COc3ccccc3)n2)cc1`, the “proportion of mobile C. elegans dauer larvae” value is 0.5 (active). With `COc1ccc(-c2noc(-c3ccc(Cl)cc3Cl)n2)cc1`, the “proportion of mobile C. elegans dauer larvae” value is 1. Same read-out and setting: the value for `COc1cccc(-c2noc(CSc3ccc(Cl)cc3)n2)c1` was 1.
